This is part of a sample that, as a whole, favours compounds with a hit. Of some 83,000 tested, about 20% had one in any assay.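 Cell lines were cultured in 96-well plates, exposed to a single compound concentration, and assessed for percent growth 48 hours later.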 The source made the active and inactive calls. The calls were made as follows: active = growth percent below 10; inactive = the rest.
Experiments:
Assay in all cases: NCI-60 one-dose screen, 48 h (100 = growth as untreated, 0 = no growth, -100 = all killed)
Settings in all cases: 10 µM unless noted
RPMI-8226 leukemia = system: RPMI-8226 leukemia
OVCAR-8 ovarian = system: OVCAR-8 ovarian
OVCAR-5 ovarian = system: OVCAR-5 ovarian
OVCAR-4 ovarian = system: OVCAR-4 ovarian
SK-OV-3 ovarian = system: SK-OV-3 ovarian
IGROV1 ovarian = system: IGROV1 ovarian
HS 578T breast = system: HS 578T breast
NCI/ADR-RES ovarian = system: NCI/ADR-RES ovarian
T-47D breast = system: T-47D breast
OVCAR-3 ovarian = system: OVCAR-3 ovarian

Measured: growth

C=CCn1c(SCC(=O)Nc2ccc(C(=O)/C=C/c3cc(OC)c(OC)c(OC)c3)cc2)nnc1-c1ccc(Cl)cc1
inactive: OVCAR-5 ovarian 88.9% | OVCAR-4 ovarian 37.3% | SK-OV-3 ovarian 51.4% | IGROV1 ovarian 14.3% | HS 578T breast 48.6% | NCI/ADR-RES ovarian 41.3% | T-47D breast 18.1%
active: RPMI-8226 leukemia -21.6% | OVCAR-8 ovarian 7.91%

Cc1ccccc1NC(=O)c1sc2nc(C)c(C(C)O)cc2c1N (stereo not given)
inactive: RPMI-8226 leukemia 64.1% | OVCAR-8 ovarian 58.1% | OVCAR-5 ovarian 87.8% | OVCAR-4 ovarian 92.9% | SK-OV-3 ovarian 47.5% | IGROV1 ovarian 57.6% | HS 578T breast 53.3% | NCI/ADR-RES ovarian 29.4% | T-47D breast 54%

COc1ccc(-c2cc(C(=O)N3N=C(c4ccc(N)cc4)CC3c3ccc(OC)cc3)c3cc(OC)ccc3n2)cc1 (stereo not given)
inactive: RPMI-8226 leukemia 16.9% | OVCAR-8 ovarian 22.1% | OVCAR-5 ovarian 103% | OVCAR-4 ovarian 71.9% | SK-OV-3 ovarian 78.3% | IGROV1 ovarian 50.8% | HS 578T breast 45.9% | T-47D breast 43.4%
active: NCI/ADR-RES ovarian -8.76%

CC[C@H](Nc1ncnc2nc[nH]c12)c1nc2cccc(CC(=O)c3ccc(C(=O)NO)cc3)c2c(=O)n1-c1ccccc1
inactive: RPMI-8226 leukemia 45.1% | OVCAR-8 ovarian 81.3% | OVCAR-5 ovarian 97.9% | OVCAR-4 ovarian 78.3% | SK-OV-3 ovarian 98.8% | IGROV1 ovarian 89.1% | HS 578T breast 72% | NCI/ADR-RES ovarian 94% | T-47D breast 50.7%

COc1ccc(NC(=O)c2sc3nc(C)c(C(C)=O)cc3c2N)cc1
inactive: RPMI-8226 leukemia 85.6% | OVCAR-8 ovarian 91.9% | OVCAR-5 ovarian 91.3% | OVCAR-4 ovarian 95.7% | SK-OV-3 ovarian 99.3% | IGROV1 ovarian 115% | OVCAR-3 ovarian 109% | T-47D breast 82.7%

Cc1ccc(C(=O)/C(=C/c2ccc([N+](=O)[O-])cc2)S(=O)Cc2ccccc2)cc1 (stereo not given)
active: RPMI-8226 leukemia -13% | IGROV1 ovarian -7.98% | HS 578T breast -2.56% | T-47D breast -38.3%
inactive: OVCAR-8 ovarian 18.5% | OVCAR-5 ovarian 39.5% | OVCAR-4 ovarian 35% | SK-OV-3 ovarian 80.2% | NCI/ADR-RES ovarian 14.3%

C#CCN(CCCOc1ccc(Cl)cc1Cl)CCCSC(=O)CCCCCN1/C(=C\C=C2/CCCC(/C=C/C3=[N+](CCCCCC(=O)[O-])c4ccccc4C3(C)C)=C2Cl)C(C)(C)c2ccccc21
active: RPMI-8226 leukemia -22.6% | OVCAR-8 ovarian 8.18% | IGROV1 ovarian -13.2% | T-47D breast -21.4%
inactive: OVCAR-5 ovarian 66.4% | OVCAR-4 ovarian 57.1% | SK-OV-3 ovarian 65% | NCI/ADR-RES ovarian 106%

O=C1NN(c2ccccc2)C(c2ccc(Cl)cc2)N2CCC[C@H]12 (stereo not given in full)
inactive: RPMI-8226 leukemia 102% | OVCAR-8 ovarian 98.1% | OVCAR-5 ovarian 103% | OVCAR-4 ovarian 95.7% | SK-OV-3 ovarian 107% | IGROV1 ovarian 98.6% | HS 578T breast 91.6% | NCI/ADR-RES ovarian 93.1% | T-47D breast 100%

CC(C)(C)c1nc2c(s1)c1nc(N)ncc1c1ccc(NS(=O)(=O)c3c(F)cccc3F)c(F)c12
inactive: RPMI-8226 leukemia 68.9% | OVCAR-8 ovarian 61.1% | OVCAR-5 ovarian 104% | OVCAR-4 ovarian 60.7% | SK-OV-3 ovarian 13.7% | IGROV1 ovarian 38.5% | HS 578T breast 60.4% | NCI/ADR-RES ovarian 80.6% | T-47D breast 42.9%

CC1(c2ccccc2Cl)NC(=O)NC1=O (stereo not given)
inactive: RPMI-8226 leukemia 102% | OVCAR-8 ovarian 102% | OVCAR-5 ovarian 106% | OVCAR-4 ovarian 109% | SK-OV-3 ovarian 97.3% | IGROV1 ovarian 106% | HS 578T breast 99.7% | NCI/ADR-RES ovarian 96.9% | T-47D breast 79.3%

COc1ccc(/C=C/C(=O)c2ccc(NC(=O)CSc3nnc(-c4ccc(OC)c(OC)c4)n3-c3ccccc3)cc2)cc1
inactive: OVCAR-8 ovarian 11.4% | OVCAR-5 ovarian 112% | OVCAR-4 ovarian 91.3% | SK-OV-3 ovarian 85.1% | HS 578T breast 86.6% | NCI/ADR-RES ovarian 57.4% | T-47D breast 36.2%
active: RPMI-8226 leukemia -25% | IGROV1 ovarian -36.7%

C[C@]12CC[C@@H]3c4ccc(O)cc4CC[C@H]3[C@@H]1C[C@H](O)C2
inactive: RPMI-8226 leukemia 79.7% | OVCAR-8 ovarian 82.7% | OVCAR-5 ovarian 116% | OVCAR-4 ovarian 87% | SK-OV-3 ovarian 82.7% | IGROV1 ovarian 79.2% | NCI/ADR-RES ovarian 70.9% | T-47D breast 96.9%

Cc1cnc(SCc2ccc(Cl)cc2Cl)nc1Nc1ccc(Cl)c(Cl)c1
inactive: RPMI-8226 leukemia 86.7% | OVCAR-8 ovarian 91.9% | OVCAR-5 ovarian 103% | OVCAR-4 ovarian 93.9% | SK-OV-3 ovarian 97.9% | IGROV1 ovarian 82.8% | HS 578T breast 90.8% | NCI/ADR-RES ovarian 95.9% | T-47D breast 68%

COc1cc(C2=NN(C=O)C(c3cccc(Nc4ccnc5cc(C(F)(F)F)ccc45)c3)C2)cc(OC)c1OC (stereo not given)
inactive: RPMI-8226 leukemia 27% | OVCAR-8 ovarian 61.9% | OVCAR-5 ovarian 102% | OVCAR-4 ovarian 59.1% | SK-OV-3 ovarian 81.6% | IGROV1 ovarian 67.3% | HS 578T breast 87.5% | NCI/ADR-RES ovarian 55.3% | T-47D breast 43.6%

COc1cc(-c2csc(NC(=O)Nc3ccc(C(F)(F)F)cc3)n2)cc(OC)c1OC
inactive: OVCAR-5 ovarian 33% | IGROV1 ovarian 42.8%
active: RPMI-8226 leukemia -11.5% | OVCAR-8 ovarian 3.06% | SK-OV-3 ovarian -3.3% | OVCAR-3 ovarian 1.73% | HS 578T breast 6.93% | NCI/ADR-RES ovarian -1.59% | T-47D breast -3.68%

COc1cc(NCC(=O)Nc2cc(Nc3ccc(C)cc3)ncn2)c(Cl)c(OC)c1Cl
inactive: RPMI-8226 leukemia 82.9% | OVCAR-8 ovarian 88.4% | OVCAR-5 ovarian 92.3% | OVCAR-4 ovarian 78.5% | SK-OV-3 ovarian 81.9% | IGROV1 ovarian 82.5% | HS 578T breast 83.5% | NCI/ADR-RES ovarian 91.3% | T-47D breast 70.6%

COC(=O)c1cncc(C(=O)Nc2ccc(-n3cnc4ccccc43)cc2)c1
inactive: RPMI-8226 leukemia 74.5% | OVCAR-8 ovarian 97.2% | OVCAR-5 ovarian 101% | OVCAR-4 ovarian 107% | SK-OV-3 ovarian 108% | IGROV1 ovarian 90.5% | HS 578T breast 107% | NCI/ADR-RES ovarian 94.9% | T-47D breast 74.8%

CCO/C=N/S(=O)(=O)c1cc2c(cc1Cl)NC=NS2(=O)=O
inactive: RPMI-8226 leukemia 104% | OVCAR-8 ovarian 100% | OVCAR-5 ovarian 112% | OVCAR-4 ovarian 117% | SK-OV-3 ovarian 104% | IGROV1 ovarian 104% | OVCAR-3 ovarian 105% | T-47D breast 105%

COC1=CC=CC2(OC)C3(O)CCCc4cccc(c43)N3C(=O)COC132 (stereo not given)
inactive: RPMI-8226 leukemia 92.4% | OVCAR-8 ovarian 99.2% | OVCAR-5 ovarian 104% | OVCAR-4 ovarian 96.6% | SK-OV-3 ovarian 107% | IGROV1 ovarian 94.7% | HS 578T breast 93.7% | NCI/ADR-RES ovarian 101% | T-47D breast 97.7%

Cc1c(Br)cccc1NC(=O)c1sc2nc3c(cc2c1N)CN(Cc1ccccc1)CC3
active: RPMI-8226 leukemia 4.4%
inactive: OVCAR-8 ovarian 14.1% | OVCAR-5 ovarian 36.7% | OVCAR-4 ovarian 28.1% | SK-OV-3 ovarian 22.8% | IGROV1 ovarian 39.3% | HS 578T breast 11.3% | NCI/ADR-RES ovarian 24.2% | T-47D breast 43%

NC[C@@H]1CCN(c2cc3c(cc2F)c(=O)n(N)c(=O)n3Cc2ccc(-c3ccccc3)cc2)C1
inactive: RPMI-8226 leukemia 65.2% | OVCAR-8 ovarian 96.3% | OVCAR-5 ovarian 111% | OVCAR-4 ovarian 97.4% | SK-OV-3 ovarian 84.6% | IGROV1 ovarian 91.9% | HS 578T breast 82.9% | NCI/ADR-RES ovarian 95.5% | T-47D breast 89%

O=C1CS/C(=N/c2nnc(-c3ccc(O)cc3)s2)N1
inactive: RPMI-8226 leukemia 101% | OVCAR-8 ovarian 109% | OVCAR-5 ovarian 103% | OVCAR-4 ovarian 110% | SK-OV-3 ovarian 82% | IGROV1 ovarian 107% | HS 578T breast 95.4% | NCI/ADR-RES ovarian 99.3% | T-47D breast 75.3%

COc1cccc(NC(=O)Nc2ccc(Nc3ncnc4[nH]c(C)c(C)c34)cc2)c1
inactive: RPMI-8226 leukemia 90.8% | OVCAR-8 ovarian 91.7% | OVCAR-5 ovarian 114% | OVCAR-4 ovarian 109% | SK-OV-3 ovarian 102% | IGROV1 ovarian 115% | HS 578T breast 83.9% | NCI/ADR-RES ovarian 107% | T-47D breast 89.8%

CNc1cccc2c1C(=O)c1cccc(N)c1C2=O
inactive: RPMI-8226 leukemia 38.9% | OVCAR-8 ovarian 64.5% | OVCAR-5 ovarian 73.8% | OVCAR-4 ovarian 57.6% | SK-OV-3 ovarian 60.5% | IGROV1 ovarian 67.5% | HS 578T breast 19.4% | NCI/ADR-RES ovarian 85% | T-47D breast 45.9%

CC1CCN(CCCCCOc2ccc3oc4cc(Cl)ccc4c(=O)c3c2)CC1
inactive: RPMI-8226 leukemia 50.4% | OVCAR-8 ovarian 73.6% | OVCAR-5 ovarian 64.8% | OVCAR-4 ovarian 75.2% | SK-OV-3 ovarian 96.5% | IGROV1 ovarian 51.8% | T-47D breast 64.6%

c1ccc(Sc2ncccn2)nc1
inactive: RPMI-8226 leukemia 65.6% | OVCAR-8 ovarian 100% | OVCAR-5 ovarian 101% | OVCAR-4 ovarian 98.1% | SK-OV-3 ovarian 99.4% | IGROV1 ovarian 108% | HS 578T breast 94% | NCI/ADR-RES ovarian 96.4% | T-47D breast 99.4%

CCCCC(=O)Nc1c(C(=O)Nc2ccccc2)sc2nc3c(cc12)C(OC(=O)CCCC)CCC3 (stereo not given)
inactive: RPMI-8226 leukemia 48.9% | OVCAR-8 ovarian 84.7% | OVCAR-5 ovarian 111% | OVCAR-4 ovarian 36.7% | SK-OV-3 ovarian 108% | IGROV1 ovarian 99.8% | HS 578T breast 89.5% | NCI/ADR-RES ovarian 79.3% | T-47D breast 79%

O=C(C[n+]1cccc2cc(Cl)ccc21)c1ccc2c(c1)CCCC2
inactive: OVCAR-8 ovarian 25.6% | OVCAR-5 ovarian 28.3% | OVCAR-4 ovarian 16.2% | SK-OV-3 ovarian 16.9% | IGROV1 ovarian 33.7% | HS 578T breast 37.5% | NCI/ADR-RES ovarian 101%
active: RPMI-8226 leukemia 7.65% | T-47D breast 2.41%

Cc1nccc2c3ccc(OCc4cn(-c5ccccc5)nn4)cc3n(CCCc3ccccc3)c12
inactive: RPMI-8226 leukemia 31.6% | OVCAR-8 ovarian 55.6% | OVCAR-5 ovarian 91.2% | OVCAR-4 ovarian 71.2% | SK-OV-3 ovarian 69.7% | IGROV1 ovarian 89.1% | HS 578T breast 65.5% | NCI/ADR-RES ovarian 70.4% | T-47D breast 78.4%
